Data published in PubChem BioAssay AID1851 (National Center for Advancing Translational Sciences (NCATS), 2009).
In all, about 16,000 compounds went through this assay and about 5,100 (32%) were called active. Another 25% or so got no clear call; they are omitted. Calls follow the shape of the dose curve; as a rule, active = well fitted curve in the direction sought with a large enough effect; inconclusive = small, poorly fitted or top-dose-only effect, or effect the other way; inactive = no such curve, though single readings can be large or run the other way. This is one part of the list. More than one record can exist for a structure, and the calls need not agree.

What follows are compounds tested against Cytochrome P450 3A4 (Homo sapiens) (UniProt P08684) (assay: Cytochrome panel assay with activity outcomes). Settings: recombinant CYP, pro-luciferin dealkylation, luminescence, p450-cyp3a4; series mostly up to 57.1 µM; activity, negative = inhibition: at the top concentration.
Sequence of Cytochrome P450 3A4 (Homo sapiens) (P08684 whole entry, looked up): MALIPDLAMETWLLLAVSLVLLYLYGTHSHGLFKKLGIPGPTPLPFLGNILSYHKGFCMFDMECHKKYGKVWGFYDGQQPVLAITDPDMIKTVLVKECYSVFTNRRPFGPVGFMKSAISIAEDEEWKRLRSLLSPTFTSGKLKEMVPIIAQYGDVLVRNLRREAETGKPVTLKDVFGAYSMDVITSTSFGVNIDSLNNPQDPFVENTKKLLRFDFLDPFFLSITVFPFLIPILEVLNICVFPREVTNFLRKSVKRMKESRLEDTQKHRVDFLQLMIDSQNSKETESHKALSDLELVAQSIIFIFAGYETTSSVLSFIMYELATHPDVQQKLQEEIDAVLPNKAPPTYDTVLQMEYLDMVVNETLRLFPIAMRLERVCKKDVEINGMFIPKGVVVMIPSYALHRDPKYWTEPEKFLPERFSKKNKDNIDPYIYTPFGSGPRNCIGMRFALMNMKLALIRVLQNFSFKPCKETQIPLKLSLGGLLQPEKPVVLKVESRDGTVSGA
% is scaled to controls: 0 for no effect and ±100 for the full control effect.

Compound	activity, negative = inhibition	AC50
O=C(O)Cc1ccc([N+](=O)[O-])cc1[N+](=O)[O-]	-8.12% [at 11.4 µM] (inactive)	
N[C@H](C(=O)O)c1cc(=O)[nH]o1	-5.66% (inactive)	
C=CCN1C(=O)c2ccccc2Sc2ccc(C(=O)N3CCC4(CC3)OCCO4)cc21		3.98 µM (active)
CCn1cc(C(=O)O)c(=O)c2cc3c(cc21)OCO3	inactive	
C[C@@H](Cc1ccc(OCC(=O)O)cc1)NC[C@H](O)c1cccc(Cl)c1		25.1 µM (active) and inactive
CCCCCCN=Cc1c(O)n(C)c(=O)n(C)c1=O	16.4% [at 2.29 µM] (inactive)	
COCCCn1c(N)c(C(=O)Nc2sc3c(c2C(=O)OC)CCCC3)c2nc3ccccc3nc21		15.8 µM (active)
O=C(O)c1cc(N=Nc2ccc([As](=O)(O)O)cc2)ccc1O	1.38% [at 11.4 µM] (inactive)	
NC[C@@H](O)CSP(=O)(O)O	2.73% [at 11.4 µM] (inactive)	
c1cncc(CNc2cc(-c3ccc4c(c3)OCO4)ncn2)c1		0.794 µM (active)
C=C[C@H]1CN2CC[C@@H]1C[C@H]2[C@@H](O)c1ccnc2ccccc12	inactive	
N#C/C(=C\c1ccc(O)c(O)c1)C(=O)NCCCNC(=O)/C(C#N)=C/c1ccc(O)c(O)c1		2 µM (active)
c1csc(CN2CC3(CCNCC3)C2)n1	-12.1% (inactive)	
COc1ccccc1N1CCNCC1	inactive	
N=C1c2ccccc2CN1NC(=O)c1ccc(F)cc1	-6.32% (inactive)	
CC(C)NP(=O)(NC(C)C)OP(=O)(NC(C)C)NC(C)C	-11% (inactive)	
NCC1(CC(=O)O)CCCCC1	inactive	
Nc1nnnn1CCO	-6.3% [at 11.4 µM] (inactive)	
CN1CCN(c2ccc([N+](=O)[O-])c(N/N=C3\CN4CCC3CC4)c2)CC1	11.8% (inactive)	
COc1cc2c(cc1OC)[C@@]13CCN4C=C5CCO[C@H]6CC(=O)N2[C@@H]1[C@@H]6[C@H]5C[C@H]43	13.3% [at 11.4 µM] (inactive)	
CCCC(=O)Nc1ccc(N2CCN(CC)CC2)c(Cl)c1	-2.29% (inactive)	
COc1cc(C(=O)OC2C[C@H]3CC[C@@H](C2)N3C)ccc1O (stereo not given in full)	inactive	
CSCC[C@@H](N)P(C)(=O)O	-8.04% [at 11.4 µM] (inactive)	
CC[C@]1([C@H]2O[C@@H]([C@@H]3O[C@](O)(CO)[C@@H](C)C[C@H]3C)C[C@H]2C)CC[C@@H]([C@]2(C)CC[C@@]3(C[C@@H](O)[C@@H](C)[C@@H]([C@H](C)[C@H](OC)[C@H](C)C(=O)O)O3)O2)O1	-4.62% [at 25.6 µM] (inactive)	

Compound	activity, negative = inhibition	AC50
CCOC(=O)c1ncn2c1[C@H]1CCCN1C(=O)c1cc(OC)ccc1-2	-16.2% (inactive)	
COC(=O)Nc1nc2ccc(C(=O)c3cccs3)cc2[nH]1	-9.88% [at 25.6 µM] (inactive)	
O=c1[nH]oc2c1CCNC2	inactive	
CC1(C)N(O)C(c2ccc(C(=O)O)cc2)=[N+]([O-])C1(C)C	-3.6% (inactive)	
C/C(=C\C=C/[C@@H](C)C(=O)O)[C@H]1CN[C@H](C(=O)O)[C@@H]1CC(=O)O	-6.56% (inactive)	
COc1cc2c3cc1Oc1c(O)c(OC)cc4c1[C@@H](Cc1ccc(cc1)Oc1cc(ccc1O)C[C@H]3N(C)CC2)N(C)CC4	-12.1% [at 11.4 µM] (inactive)	
CN1CCN(C(=O)O[C@@H]2c3nccnc3C(=O)N2c2ccc(Cl)cn2)CC1	-19.1% (inactive)	
CN1CC[C@@]23c4ccccc4N[C@H]1[C@]21CCN(C)[C@@H]3Nc2ccccc21	-11.4% [at 25.6 µM] (inactive)	
C=C1[C@@H]2C[C@@]3([C@H]1O)[C@H]1C[C@@H]4[C@@]5(C)CC[C@H](O)[C@]4([C@H]1N(CC)C5)[C@H]3C[C@H]2O	-1.02% [at 25.6 µM] (inactive)	
C[N+]1(C)CCc2cc3c(cc2[C@@H]1[C@@H]1OC(=O)c2c1ccc1c2OCO1)OCO3		15.8 µM (active)
OCc1cnc[nH]1	-11.1% (inactive)	
C[C@]12CC[C@@H]3[C@H](CCC4=CC(=O)CC[C@]43C)[C@]1(O)CC[C@@]2(O)C(=O)CO	-0.348% [at 11.4 µM] (inactive)	
Cn1ccnc1	4.6% (inactive)	
C[C@@H]1O[C@@H](O[C@H]2C[C@@H](O)[C@@]3(CO)[C@H]4[C@H](O)C[C@]5(C)[C@@H](C6=CC(=O)OC6)CC[C@]5(O)[C@H]4CC[C@@]3(O)C2)[C@@H](O)[C@H](O)[C@H]1O	10.6% [at 11.4 µM] (inactive)	
NC(=O)CN1CCCC1=O	inactive	
Cc1ncsc1CCCl	6.86% (inactive)	
S=P(C1CCCCC1)(C1CCCCC1)[C@H](c1cccnc1)N1CCCC1		3.16 µM (active)
CC(O)(CS(=O)(=O)c1cccc(C(F)(F)F)c1)C(=O)Nc1cccc(C(F)(F)F)c1 (stereo not given)		1.41 µM (active)
COc1ccc(C2NCc3ccc4c(c3-n3cccc32)OCO4)cc1OC (stereo not given)		5.01 µM (active)
CC(C)N[C@@H](C)Cc1ccc(I)cc1	-6.5% (inactive)	
C[C@H](c1ccccc1)N1CCN([C@@H](C)c2ccccc2)CC1	-13.4% [at 11.4 µM] (inactive)	
c1ccc2cc(CC3=NCCN3)ccc2c1	2.4% (inactive)	
Fc1ccccc1CCNCc1cccc(Cl)c1Cl		0.631 µM (active)
C(=C/c1ccccc1)/CN1CCN(CCOC(c2ccccc2)c2ccccc2)CC1	-20.7% (inactive)	

Compound	activity, negative = inhibition	AC50
O=[N+]([O-])O[C@H]1CO[C@H]2[C@H]1OC[C@@H]2O[N+](=O)[O-]	-2.14% [at 25.6 µM] (inactive)	
Cc1cccc([C@H](C)c2cnc[nH]2)c1C		0.158 µM (active)
C=CCn1c(O)c(C(CC)=NC2CC2)c(=O)[nH]c1=O	-14.9% [at 2.29 µM] (inactive)	
Cc1ccc(-c2nc3ccccc3c(=O)n2-c2ncccc2C)cc1	-6.07% [at 2.29 µM] (inactive)	
O=C(O)[C@H]1C[C@@H]1[C@H](NP(=O)(c1ccccc1)c1ccccc1)c1ccccc1	-25.2% (inactive)	
COc1cc2c(cc1O)C[C@@H]1c3c(cc(O)c(OC)c3-2)CCN1C	-12.7% [at 11.4 µM] (inactive)	
Cc1nc(-c2ccc(-c3ccc(C(=O)N4CCc5cc6c(cc54)C4(CCN(C)CC4)CO6)cc3)c(C)c2)no1	-15.2% (inactive)	
CC(C)(C)NC[C@@H](O)COc1cccc2[nH]c(C#N)cc12		25.1 µM (active)
c1cc2cc(c1)C[n+]1ccc(c3ccccc31)NCc1ccc(cc1)CNc1cc[n+](c3ccccc13)C2	11.2% (inactive)	
COC(=O)[C@@]1(Cc2ccc(F)cc2)[C@H]2c3cc(C(=O)N(C)C)[nH]c3C[C@H]2CN1C(=O)c1ccccc1		0.631 µM (active)
NC[C@@H](Cc1ccccc1)P(=O)(O)O	-4.81% [at 11.4 µM] (inactive)	
C1C[C@@H]2CN(CCCN3CCOCC3)[C@@H](C1)O2	-5.91% [at 11.4 µM] (inactive)	
CCCN1CCC[C@H](c2cccc(C#N)c2)C1	-3.09% (inactive)	
c1cc(CN2CCCC3(CCNCC3)C2)ccn1		15.8 µM (active)
COc1ccc(C(=O)OC2C[C@H]3CC[C@@H](C2)N3C)cc1OC (stereo not given in full)	-8.39% [at 25.6 µM] (inactive)	
COc1ccc2[nH]c3c(c2c1)CCNC3	-20.9% (inactive)	
Cc1[nH]c2ccc(O)cc2c1CCN	-14.9% (inactive)	
CCCN[C@@H]1CCc2c(OC)cccc2[C@@H]1C	-22.1% (inactive)	
COc1ccc(C(=O)NC2CC3CCCC(C2)N3CC(C)C)cc1OC (stereo not given)	3.52% (inactive)	
C/C=C1\C[C@H](C)[C@@](O)(CO)C(=O)OCC2=CCN3CC[C@@H](OC1=O)[C@@H]23	11.6% [at 25.6 µM] (inactive)	
C[C@@]12C=CC(=O)C=C1CC[C@@H]1C2=CC[C@]2(C)[C@@H]1CC[C@H]2C(=O)CN1CCN(c2cc(N3CCCC3)nc(N3CCCC3)n2)CC1		3.16 µM (active)
CCc1ccc(CCN2CCCCC2)nc1	-16.1% [at 11.4 µM] (inactive)	
Nc1ncnc2c1ncn2[C@@H]1O[C@@H](COP(=O)(O)CP(=O)(O)OP(=O)(O)O)[C@H](O)[C@@H]1O	-7.46% (inactive)	
O=c1c2ccccc2nc(N2CCCC2)n1-c1ccc(Cl)cc1		12.6 µM (active)

Compound	activity, negative = inhibition	AC50
CC[N+](CC)(CCNC(=O)C(=O)NCC[N+](CC)(CC)Cc1ccccc1Cl)Cc1ccccc1Cl	-14.7% (inactive)	
COc1ccc(Cn2c(N)c(C(=O)NCc3ccco3)c3nc4ccccc4nc32)cc1		11.2 µM (active)
CC(C)CN1CCC2(CC1)CCN(C(=O)Oc1ccccc1)CC2	inactive	
CC(O)(CS(=O)(=O)c1ccccc1)C(=O)Nc1cccc(C(F)(F)F)c1 (stereo not given)		4.47 µM (active)
CCNC(=O)[C@@H]1O[C@@H](n2cnc3c(N)ncnc32)[C@@H](O)[C@H]1O	-2.41% (inactive)	
CC(C)C(=O)CP(=O)(O)O	2.74% [at 11.4 µM] (inactive)	
COc1cc(/C=N/NC(=O)CN2CC(c3ccccc3)CC2=O)ccc1OC(=O)N(C)C (stereo not given)	-11.8% (inactive)	
CN(C)C(=O)Oc1ccc[n+](C)c1	0.854% (inactive)	
CCCc1nc2ccccc2c(=O)n1-c1ccc(OC)cc1		15.8 µM (active)
CC(C)C12CN3CC(C(C)C)(CN(C1)C3c1cccnc1)C2=O (stereo not given)		2.24 µM (active)
O=c1oc(Cl)c(Cl)c2ccccc12	6.83% (inactive)	
Clc1ccccc1-c1cncnc1NCCc1cnc[nH]1		0.501 µM (active)
CCN1C[C@]2(C)CC[C@@H](O)[C@]34[C@@H]5CC6[C@@H](OC)C[C@@](O)([C@H]5[C@@H]6O)[C@@H](C[C@@H]23)[C@H]14	-4.92% (inactive)	
Cc1ccc(C2CC(=O)C(C=NCCN3CCN(C(=O)Cc4ccccc4)CC3)=C(O)C2)cc1 (stereo not given)		3.16 µM (active)
CC[C@]1(OC(=O)CN)C(=O)OCc2c1cc1n(c2=O)Cc2cc3ccccc3nc2-1	-27% [at 11.4 µM] (inactive)	
C=C(C)c1ccccc1 (tested in a mixture with another compound)	-22.2% [at 11.4 µM] (inactive)	
Cc1cc(C)cc(NC(=S)NC2CC3CCC(C2)N3Cc2ccco2)c1 (stereo not given)	-17.6% (inactive)	
CCCN(CCC)CCc1c[nH]c2ccc(C(N)=O)cc12	11.3% (inactive)	
C[C@@H](COc1ccccc1)N(CCCl)Cc1ccccc1	-18.7% [at 25.6 µM] (inactive)	
C[C@@]12CC[C@H]3[C@@H](CC=C4C[C@H](OS(=O)(=O)O)CC[C@]43C)[C@H]1CCC2=O	-14.9% (inactive)	
CS(=N)(=O)CC[C@H](N)P(=O)(O)O (stereo not given in full)	1.43% [at 11.4 µM] (inactive)	
NC(=NCCc1ccc(I)cc1)SCCCc1cnc[nH]1		0.794 µM (active)
Cc1ncc([N+](=O)[O-])n1CCN=[N+]=[N-]	-15.3% [at 11.4 µM] (inactive)	
